# PMC5540273 (PLoS ONE, 2017)
# Columns and labels:
# Conditions in all cases: concentration: 1 μM, replicates: in singlicate; n = 1
# PRKX = tested on: PRKX
# PRP4 = tested on: PRP4
# PYK2 = tested on: T1, PYK2
# T1 construct: gene PTK2B
# QSK = tested on: QSK
# RAF1 = tested on: RAF1
# RET = tested on: RET
# RIOK1 = tested on: RIOK1
# RIOK2 = tested on: RIOK2
# RIOK3 = tested on: RIOK3
# RIPK1 = tested on: RIPK1
# RIPK2 = tested on: RIPK2
# RIPK4 = tested on: RIPK4
# RIPK5 = tested on: RIPK5
# ROCK1 = tested on: ROCK1
# ROCK2 = tested on: ROCK2
# ROS1 = tested on: ROS1
# [1] = tested on: RPS6KA4(Kin.Dom.1-N-terminal)
# [2] = tested on: RPS6KA4(Kin.Dom.2-C-terminal)
# [3] = tested on: RPS6KA5(Kin.Dom.1-N-terminal)
# [4] = tested on: RPS6KA5(Kin.Dom.2-C-terminal)
# 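Note: KINOMEscan kinase panel screen.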
Compound,%Inh (PRKX),%Inh (PRP4),%Inh (PYK2),%Inh (QSK),%Inh (RAF1),%Inh (RET),%Inh (RIOK1),%Inh (RIOK2),%Inh (RIOK3),%Inh (RIPK1),%Inh (RIPK2),%Inh (RIPK4),%Inh (RIPK5),%Inh (ROCK1),%Inh (ROCK2),%Inh (ROS1),%Inh [1],%Inh [2],%Inh [3],%Inh [4]
O=C(NCCNc1ccnc(Nc2ccc(F)cc2)n1)Nc1ccc2c(c1)OCO2 [GSK1379882],30%,47%,9%,0%,5%,0%,15%,0%,15%,25%,0%,11%,0%,0%,0%,0%,0%,0%,9%,10%
CC(C)(C)c1ccc(C(=O)Nc2cn3cc(-c4ccccc4)ccc3n2)cc1,3%,19%,0%,0%,0%,0%,2%,14%,22%,0%,16%,0%,2%,0%,63%,0%,6%,0%,0%,18%
COc1cc(Nc2ccnc3ccc(C(F)(F)F)cc23)cc(OC)c1OC [GW577382],15%,27%,0%,22%,20%,9%,11%,15%,0%,15%,64%,1%,0%,0%,15%,9%,10%,0%,6%,13%
OCCCNc1nccc(-c2c(-c3cccc(C(F)(F)F)c3)nn3cc(C(F)(F)F)ccc23)n1 [GW630813],0%,17%,5%,0%,0%,11%,38%,0%,14%,0%,14%,0%,0%,11%,24%,0%,0%,0%,0%,16%
Cc1c(Cn2c(C)nn3c(=O)cc(N4CCO[C@H](C)C4)nc23)cccc1C(F)(F)F [GSK2373690],29%,26%,1%,14%,19%,6%,15%,17%,27%,1%,4%,0%,0%,7%,0%,4%,16%,0%,27%,15%
COc1ccc(CNC(=O)NC2CCN(c3ccnc(Nc4ccc(F)cc4)n3)C2)cc1 (stereo not drawn) [GSK1379706],18%,47%,1%,0%,6%,21%,8%,0%,0%,0%,19%,0%,15%,29%,27%,12%,0%,0%,13%,27%
CCC(=O)c1c(-c2ccccc2)c2cc(Cl)ccc2c(=O)n1Cc1cc(S(C)(=O)=O)n(CC(N)=O)n1,0%,38%,0%,0%,11%,1%,1%,0%,0%,0%,0%,0%,0%,0%,0%,0%,0%,0%,30%,22%
Nc1nc(N)c2nc(-c3ccccc3)[nH]c2n1 [SKF-12778],7%,0%,0%,10%,11%,25%,20%,37%,8%,18%,10%,66%,0%,26%,24%,10%,11%,0%,9%,0%
Cc1nc(N(C)[C@H]2CN(C(=O)CC#N)CC[C@H]2C)c2cc[nH]c2n1,4%,0%,0%,0%,0%,5%,0%,2%,8%,11%,0%,17%,17%,2%,0%,0%,0%,10%,0%,9%
COc1cccc(-n2cnc3c(N)ncnc32)c1 [SKF-97416],32%,0%,0%,28%,0%,0%,0%,22%,0%,0%,1%,43%,18%,66%,60%,0%,19%,7%,0%,0%
O=C(Nc1ccc2c(c1)OCO2)NC1CCN(c2ccnc(NCc3ccc(F)cc3)n2)CC1 [GSK1379859],3%,0%,0%,0%,3%,21%,33%,0%,30%,17%,10%,0%,10%,74%,47%,0%,13%,0%,9%,0%
COC(=O)c1c(-c2ccccc2)c2cc(Br)ccc2c(=O)n1Cc1ccc(NC(=O)CCC(=O)O)cc1,10%,0%,16%,0%,14%,5%,0%,0%,0%,0%,12%,20%,21%,8%,0%,0%,0%,9%,23%,0%
CN(C)c1cc(-c2ccc3c(N)n[nH]c3c2)nc(N)n1 [GSK2219329],18%,6%,0%,5%,0%,0%,48%,0%,38%,0%,0%,15%,0%,0%,0%,10%,8%,0%,18%,0%
Cc1nn2c(=O)cc(N3CCOCC3)nc2n1Cc1cccc(Cl)c1Cl [GSK2342769],8%,15%,6%,8%,15%,72%,38%,36%,11%,0%,10%,9%,0%,0%,0%,0%,0%,0%,16%,0%
COC(=O)c1c(-c2ccccc2)c2cc(Br)ccc2c(=O)n1Cc1ccc(S(C)(=O)=O)cc1,28%,0%,6%,0%,27%,16%,0%,19%,0%,0%,0%,46%,20%,23%,0%,0%,0%,21%,24%,3%
CCC(=O)c1c(-c2ccccc2)c2cc(Cl)ccc2c(=O)n1Cc1cc(S(C)(=O)=O)n(CCC(C)(C)O)n1,30%,0%,0%,8%,14%,14%,8%,42%,0%,20%,14%,0%,3%,16%,0%,14%,3%,12%,20%,1%
Cc1nnc(-c2ccc(C)c(-c3ccc(C(=O)O)cc3)c2)o1 [GW608005],0%,8%,0%,0%,0%,2%,15%,19%,0%,5%,0%,9%,0%,0%,0%,0%,0%,0%,9%,0%
O=c1cc(N2CCOCC2)nc2n(Cc3ccc(F)c(Cl)c3)ccn12 [GSK2297099],20%,17%,0%,2%,54%,0%,5%,18%,14%,1%,0%,27%,0%,0%,0%,0%,4%,0%,16%,27%
CN1C(=O)C(Nc2cc(Cl)c(O)c(Cl)c2)=C(c2ccc(Cl)cc2)C1=O [SB-404321],0%,17%,1%,0%,10%,0%,0%,0%,0%,0%,0%,32%,0%,6%,0%,0%,0%,0%,0%,0%
FC(F)(F)c1ccc(-c2ncn(CCCN3CCOCC3)c2-c2ccncc2)cc1 [SB-217780],14%,0%,34%,0%,0%,20%,47%,5%,50%,0%,0%,61%,0%,27%,0%,0%,1%,11%,0%,0%
Cn1c(=O)c(F)c(Nc2ccc(I)cc2F)c2c(=O)n(OC[C@H](O)CO)cnc21,0%,0%,17%,0%,37%,11%,5%,0%,23%,0%,15%,3%,0%,0%,0%,0%,25%,0%,0%,9%
